Data reported in PubChem BioAssay (NCATS).
“And” between values parts separate entries of the source, which are not always exact repeats. Equal entries are not always repeated. Unmarked numbers belong to inactive results. Records with an inconclusive call do not appear. The source made the active and inactive calls. Unless noted, the call rests on the fitted dose curve; in most records, active means well fitted curve in either direction with a large enough effect (not every such curve was filed as active); inconclusive means small, poorly fitted or top-dose-only effect, or another doubt; inactive means flat fitted curve, though single readings scatter.

Legend:
[1] = biological target: Cytochrome P450 1A2 (Homo sapiens) (UniProt P05177); assay: p450-cyp1a2 (AID 410; calls by dose curve; further: potency means the concentration at half of the fitted maximal effect;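 on activity change, negative = inhibition: -100% = full effect of reference inhibitor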)
Sequence of Cytochrome P450 1A2 (Homo sapiens) (P05177 whole entry, looked up): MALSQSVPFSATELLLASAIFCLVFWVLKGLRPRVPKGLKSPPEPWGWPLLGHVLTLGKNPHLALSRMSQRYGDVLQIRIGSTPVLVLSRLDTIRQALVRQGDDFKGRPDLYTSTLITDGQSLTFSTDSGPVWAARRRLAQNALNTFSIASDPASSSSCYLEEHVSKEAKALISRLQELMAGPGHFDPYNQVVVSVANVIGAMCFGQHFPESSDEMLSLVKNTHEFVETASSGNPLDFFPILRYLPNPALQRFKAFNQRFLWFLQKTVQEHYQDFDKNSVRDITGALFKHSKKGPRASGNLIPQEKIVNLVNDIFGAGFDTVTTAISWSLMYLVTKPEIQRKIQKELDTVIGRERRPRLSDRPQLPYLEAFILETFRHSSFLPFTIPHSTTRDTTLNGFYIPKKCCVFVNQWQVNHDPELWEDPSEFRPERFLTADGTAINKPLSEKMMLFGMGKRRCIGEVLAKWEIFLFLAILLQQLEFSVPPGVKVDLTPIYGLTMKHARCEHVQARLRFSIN
How it was run: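 Read-out is luminescence from luciferin produced by CYP1A2 demethylation of Luciferin-ME (100uM, at Km). Detection reagent stopped the 60 min NADPH-dependent reaction; signals were normalized to 57 uM furafylline.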

[2] = biological target: Glucocorticoid receptor (Homo sapiens) (UniProt P04150); assay: GR-GFP Redistribution (AID 450;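 active means compounds whose dose series gives a full or clear partial fitted curve of increased nuclear translocation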; further: potency means the concentration at half of the fitted maximal effect); conditions: U2OS GR-GFP nuclear translocation, laser cytometry, 2 h
Sequence of Glucocorticoid receptor (Homo sapiens) (P04150 whole entry, looked up, the tested form may be a part): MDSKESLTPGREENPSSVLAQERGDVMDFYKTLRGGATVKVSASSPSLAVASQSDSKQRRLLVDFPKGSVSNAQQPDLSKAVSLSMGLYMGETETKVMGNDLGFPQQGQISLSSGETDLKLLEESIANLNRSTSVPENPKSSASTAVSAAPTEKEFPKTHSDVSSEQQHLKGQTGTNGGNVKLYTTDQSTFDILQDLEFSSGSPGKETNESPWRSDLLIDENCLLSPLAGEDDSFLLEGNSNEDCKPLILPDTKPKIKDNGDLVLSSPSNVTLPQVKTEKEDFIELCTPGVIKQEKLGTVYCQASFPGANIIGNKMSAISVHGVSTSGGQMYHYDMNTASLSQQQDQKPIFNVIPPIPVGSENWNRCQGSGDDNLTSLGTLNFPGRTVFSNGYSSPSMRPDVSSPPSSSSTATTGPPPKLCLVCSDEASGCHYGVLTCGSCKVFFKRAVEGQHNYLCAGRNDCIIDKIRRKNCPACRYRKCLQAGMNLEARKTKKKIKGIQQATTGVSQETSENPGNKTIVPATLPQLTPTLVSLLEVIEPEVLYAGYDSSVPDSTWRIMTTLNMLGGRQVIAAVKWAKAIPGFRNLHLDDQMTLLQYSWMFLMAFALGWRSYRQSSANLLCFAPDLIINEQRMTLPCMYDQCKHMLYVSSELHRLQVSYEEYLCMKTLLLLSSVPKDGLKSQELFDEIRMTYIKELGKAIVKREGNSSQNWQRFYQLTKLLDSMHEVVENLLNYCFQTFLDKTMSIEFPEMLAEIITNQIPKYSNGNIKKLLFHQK

[3] = biological target: Glucocorticoid receptor (Homo sapiens) (UniProt P04150); assay: GR-EFC Redistribution (AID 451; calls by dose curve; further: potency means the concentration at half of the fitted maximal effect); conditions: CHO-K1 GR-EFC translocation, beta-gal luminescence, 2 h
How it was run: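 CHO-K1 cells expressing nuclear EA and GR-ED fragments of b-gal; compounds titrated up to 46 uM final, 2 h at 37 C. GR nuclear translocation read as complemented b-gal luminescence after 1 h RT detection.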

[4] = NFAT Signaling Pathway (AID 444); conditions: Jurkat NFAT-bla M1, carbachol, beta-lactamase ratio, 5 h; at 17.2 µM (top of the series) unless noted;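 further: carbachol stimulus at about its EC50 of 1 µM final; on the % scale 0 is the no-effect control and ±100 the full control effect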
How it was run: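 Jurkat cells with NFAT-driven β-lactamase reporter and co-expressed M1 receptor, stimulated with carbachol (final 1 uM, ~EC50), compound titration, 5 h at 37 °C. CCF4 loaded 1 h at RT; 460/530 nm ratio gave %activity and AC50.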

[5] = Stat Signaling Pathway (AID 446);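 further: ME-180 cervical cancer cells given 40 pM IL-6 alongside compound; SIE-controlled beta-lactamase reporter measured as 460/530 nm FRET emission ratio; on the % scale 0 is the no-effect control and ±100 the full control effect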
How it was run: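 Normalization used AC90 stimulation (300 pM IL-6) and AC90 inhibition (125 nM pan-JAK inhibitor at 40 pM IL-6). The underlying signal is SIE-driven beta-lactamase in ME-180 cells after 5 h IL-6 exposure with compound.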

[6] = Cell Viability - BJ (AID 421; calls by dose curve;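 further: potency means the concentration at half of the fitted maximal effect; cells exposed to compound for 40 hours at 37 °C before readout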); conditions: BJ fibroblast viability, qHTS
How it was run: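 Normal human BJ foreskin fibroblasts, 1500/well in complete medium, treated 40 hr at 37 °C. Cellular ATP by CellTiter-Glo luminescence; normalized to DMSO and 100 uM tamoxifen, AC50 from Hill fit.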

[7] = Cell Viability - Jurkat (AID 426;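 active means dose-dependent loss of cell ATP signal giving a full or clear fitted curve, ranked by lower potency value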; further: potency means the concentration at half of the fitted maximal effect); conditions: qHTS
How it was run: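 Cytotoxicity was scored as loss of cellular ATP, measured by luciferase-based luminescence, in Jurkat clone E6-1 cells after 40 h compound treatment; tamoxifen and doxorubicin served as positive controls.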

[8] = Cell Viability - Hek293 (AID 427;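 active means compounds whose dose-response curve shows a full or clear partial loss of cell viability, called from curve shape rather than a numeric limit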;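 further: potency means the concentration at half of the fitted maximal effect; cells exposed to compound for 40 hours at 37 °C before reading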); conditions: qHTS
How it was run: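 HEK293 cells in complete medium were exposed to compound for 40 hr at 37 °C, then cellular ATP was read by CellTiter-Glo luminescence. Data were normalized to DMSO (basal) and 100 uM tamoxifen (100% inhibition), and AC50 came from Hill fits.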

[9] = Cell Viability - HepG2 (AID 433; calls by dose curve;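 further: potency means the concentration at half of the fitted maximal effect; potency for ATP loss meaning cytotoxicity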); conditions: qHTS
How it was run: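 HepG2 cells, 1500 per well, treated 40 hr at 37 °C in complete medium; viability from intracellular ATP by CellTiter-Glo luminescence. Normalized to DMSO and 100 uM tamoxifen; AC50 from Hill fit of qHTS concentration-response.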

[10] = Cell Viability - MRC5 (AID 434; calls by dose curve;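 further: potency means the concentration at half of the fitted maximal effect; potency reflects cytotoxicity seen as loss of intracellular ATP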); conditions: MRC5 lung fibroblast viability, qHTS
How it was run: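 ATP luminescence read-out (CellTiter-Glo, 20 min RT) after 40 hr, 37 °C compound exposure of 1500 MRC5 cells/well. Data normalized to DMSO (basal) and 100 uM tamoxifen (100% inhibition); AC50 from standard Hill equation.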

[11] = Cell Viability - SK-N-SH (AID 435; calls by dose curve;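 further: potency means the concentration at half of the fitted maximal effect; compound exposure lasted 40 h at 37 °C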); conditions: SK-N-SH neuroblastoma cell viability qHTS
How it was run: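 SK-N-SH neuroblastoma cells (1500/well) treated 40 h at 37 °C in complete medium; viability read as cellular ATP by CellTiter-Glo luminescence. Normalized to DMSO and 100 uM tamoxifen; AC50 from Hill fits of qHTS concentration-response.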

[12] = biological target: Mitogen-activated protein kinase 10 (Mus musculus) (UniProt Q61831); assay: JNK3 AlphaScreen Assay (AID 530);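 further: kinase came from lysate of stimulated human HepG2 cells; signal reports phosphorylation of biotinylated GST-cJun 1-79 at Ser73 with 10 µM ATP; on the % scale 0 is the no-effect control and ±100 the full control effect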
How it was run: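 HepG2 lysate (IL-1b/TNFa pre-activated) + biotin-GST-cJun 1-79 + anti-pSer73 cJun; cpd titration, 15 min RT; ATP 10 uM start; Tris pH 7.6, MgCl2, DTT, vanadate; beads in EDTA buffer; AlphaScreen.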

[13] = Cell Viability - N2a (AID 540; active means well fitted curve in the direction sought with a large enough effect; an effect the other way counts as inactive or inconclusive; further: nearly all actives have a fitted effect of over 45% in size; further: potency means the concentration at half of the fitted maximal effect;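 on activity change, negative = cytotoxicity: plate controls were DMSO alone for no effect and tamoxifen control for full effect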)
How it was run: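 In this qHTS cytotoxicity screen, ATP-dependent luciferase luminescence reports viable N2a cells after a 40 hr compound exposure in complete culture medium. Potencies are AC50 values from standard Hill equation fits.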

[14] = Cell Viability - NIH 3T3 (AID 541; active means well fitted curve in the direction sought with a large enough effect; an effect the other way counts as inactive or inconclusive;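 further: plate controls were DMSO alone for no effect and tamoxifen positive control for full effect; nearly all actives have a fitted effect of over 25% in size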); conditions: NIH 3T3 cell viability, qHTS; activity change, negative = cytotoxicity: at 92.2 µM (top of the series)
How it was run: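 In this cytotoxicity screen, acute toxicity is scored as an ATP drop measured by CellTiter-Glo in NIH 3T3 fibroblasts following a 40 hr, 37 °C incubation with compound.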

[15] = Cell Viability - HUV-EC-C (AID 542; active means well fitted curve in the direction sought with a large enough effect; an effect the other way counts as inactive or inconclusive; further: on the % scale 0 is the no-effect control and ±100 the full control effect; nearly all actives have a fitted effect of over 35% in size)
How it was run: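 Concentration-dependent ATP loss in HUV-EC-C cells is the measure. Exposure lasts 40 hr at 37 °C; luminescence follows CellTiter-Glo addition, and Hill fits give AC50.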

[16] = Cell Viability - H-4-II-E (AID 543; active means well fitted curve in the direction sought with a large enough effect; an effect the other way counts as inactive or inconclusive; further: nearly all actives have a fitted effect of over 35% in size; further: potency means the concentration at half of the fitted maximal effect)
How it was run: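 AC50 from Hill-modelled qHTS concentration-response curves. H-4-II-E rat hepatoma cells in complete medium, 40 hr exposure at 37 °C, viability by CellTiter-Glo ATP luminescence.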

[17] = Cell Viability - SH-SY5Y (AID 544; active means well fitted curve in the direction sought with a large enough effect; an effect the other way counts as inactive or inconclusive; further: nearly all actives have a fitted effect of over 55% in size; further: potency means the concentration at half of the fitted maximal effect;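 on viability change, negative = cytotoxic: 0% = DMSO alone and -100% = 100 µM tamoxifen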); conditions: SH-SY5Y neuroblastoma cell viability; viability change, negative = cytotoxic: at 92.2 µM (top of the series)
How it was run: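 Quantitative HTS in SH-SY5Y neuroblastoma cells, 40 hr treatment at 37 °C, ATP content by luciferase luminescence; AC50 from Hill fits.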

[18] = Cell Viability - Renal Proximal Tubule (AID 545; active means well fitted curve in the direction sought with a large enough effect; an effect the other way counts as inactive or inconclusive;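 further: 0% = DMSO only and -100% = 100 µM tamoxifen; nearly all actives have a fitted effect of over 40% in size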)
How it was run: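 Rat renal proximal tubule primary cells, 1000/well, exposed to compounds for 40 hr at 37 °C in complete medium; cellular ATP read by CellTiter-Glo luminescence. AC50 from concentration-response fitted with standard Hill equation.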

[19] = AP1 Signaling Pathway (AID 357); further: on the % scale 0 is the no-effect control and ±100 the full control effect
How it was run: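 AP-1-bla ME-180 cells with beta-lactamase reporter under AP-1 response element, stimulated with EC50 EGF; compounds titrated, 5 hours at 37 degrees Celsius. CCF4 read at 460/530 nm ratio; positive and negative modulators judged by AC50.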

Cl/C(=C\n1cncn1)c1ccc(Cl)cc1Cl
Potency [1]: 0.0631 µM (active)
Potency [2]: > 46 µM
Potency [3]: > 46 µM

CNCCc1ccccn1
Potency [1]: inactive
activity change, negative = inhibition [4]: -6.53%
outcome [5]: inactive
Potency [2]: > 20.6 µM
Potency [3]: > 20.6 µM

OC[C@H]1O[C@@H]2O[C@H]3[C@H](O)[C@@H](O)[C@@H](O[C@H]4[C@H](O)[C@@H](O)[C@@H](O[C@H]5[C@H](O)[C@@H](O)[C@@H](O[C@H]6[C@H](O)[C@@H](O)[C@@H](O[C@H]7[C@H](O)[C@@H](O)[C@@H](O[C@H]8[C@H](O)[C@@H](O)[C@@H](O[C@H]1[C@H](O)[C@H]2O)O[C@@H]8CO)O[C@@H]7CO)O[C@@H]6CO)O[C@@H]5CO)O[C@@H]4CO)O[C@@H]3CO
Potency [6]: > 92 µM
Potency [7]: > 92 µM
Potency [8]: > 92 µM
Potency [9]: > 92 µM
Potency [10]: > 92 µM
Potency [11]: > 92 µM
Potency [12]: inactive
Potency [13]: inactive
activity change, negative = cytotoxicity [14]: 5.27%
outcome [15]: inactive
Potency [16]: inactive
viability change, negative = cytotoxic [17]: -6.32%
outcome [18]: inactive

COc1cc(NS(=O)(=O)c2ccc(N)cc2)ncn1
outcome [19]: inactive
activity change, negative = inhibition [4]: -5.57% and -24.6% and -2.19%
outcome [5]: inactive
Potency [2]: > 20.6 µM
Potency [3]: > 20.6 µM

O=C(O)CCC(=O)Nc1ccc(S(=O)(=O)Nc2nccs2)cc1
outcome [19]: inactive
activity change, negative = inhibition [4]: 4.24% and -25.1%
outcome [5]: inactive
Potency [2]: > 20.6 µM
Potency [3]: > 20.6 µM

CNCCCCOc1ccccc1Cc1ccccc1
Potency [2]: > 46 µM
Potency [3]: > 46 µM

O=C(c1ccc(F)cc1)C1CCN(CCn2c(=S)[nH]c3ccccc3c2=O)CC1
Potency [1]: 15.8 µM (active)
Potency [2]: > 46 µM
Potency [3]: > 46 µM
Potency [12]: inactive

O=C1C(=O)c2ccccc2C(O)=C1C1CCC(c2ccc(Cl)cc2)CC1 (centres undefined)
outcome [19]: inactive
activity change, negative = inhibition [4]: -25%
Potency [12]: inactive

CCCCCCCCNC(C)C(O)c1ccc(SC(C)C)cc1 (centres undefined)
outcome [19]: inactive
outcome [5]: inactive
Potency [2]: > 20.6 µM

COc1ccccc1N1CCN(CCCCNC(=O)c2ccc(-c3ccc(C(C)=O)cc3)cc2)CC1
Potency [1]: 25.1 µM (active)
Potency [2]: > 46 µM
Potency [3]: > 46 µM

CCCCC(CC)COC(=O)c1ccc(N(C)C)cc1 (centres undefined)
Potency [6]: > 92 µM
Potency [7]: > 92 µM
Potency [8]: > 92 µM
Potency [9]: > 92 µM
Potency [10]: > 92 µM
Potency [11]: > 92 µM
Potency [13]: inactive
activity change, negative = cytotoxicity [14]: -7.45%
outcome [15]: inactive
Potency [16]: inactive
viability change, negative = cytotoxic [17]: 0.409%
outcome [18]: inactive

CC[N+](C)(CC)CCOC(=O)C(O)(c1ccccc1)C1CCCCC1 (centres undefined)
outcome [19]: inactive
activity change, negative = inhibition [4]: -95.5% (active)
outcome [5]: inactive
Potency [2]: > 20.6 µM

Oc1c(Cl)cc(Cl)c(Cl)c1Cc1c(O)c(Cl)cc(Cl)c1Cl
Potency [6]: 0.536 µM
Potency [9]: 10.7 µM (active)
Potency [13]: 794 nM (active)
activity change, negative = cytotoxicity [14]: -102% (active)
Potency [16]: 31.6 µM (active)
Potency [17]: 15.8 µM (active)

COc1cc(C)nc(-n2nc(C)cc2OC)n1
outcome [19]: inactive
activity change, negative = inhibition [4]: -6.98%
outcome [5]: inactive
Potency [2]: > 20.6 µM
Potency [3]: > 20.6 µM
Potency [12]: inactive

C=C[C@H]1CN2CC[C@H]1C[C@@H]2[C@@H](O)c1ccnc2ccc(OC)cc12
Potency [6]: > 92 µM
Potency [8]: > 92 µM
Potency [9]: > 92 µM
Potency [10]: > 92 µM
Potency [11]: > 92 µM
Potency [12]: inactive
Potency [13]: inactive
outcome [15]: inactive
Potency [16]: inactive
viability change, negative = cytotoxic [17]: -25.7%
outcome [18]: inactive

CC[C@H](c1ccc(O)cc1)[C@@H](CC)c1ccc(O)cc1
Potency [1]: 12.6 µM (active)
outcome [5]: inactive
Potency [2]: > 20.6 µM
Potency [3]: > 20.6 µM
